What all share (test): DAPPL (digital affinity profiling via proximity ligation, sequencing); 10 mM Tris-HCl pH 7.5, 50 mM NaCl, 1 mM DTT, 4% glycerol, room temperature, 30 min; GST-TFs on glutathione beads, 16-mer random dsDNA library, 0.1% formaldehyde crosslink after washing; high values mean tight binding
For one test, the target named is T1, FEV (Homo sapiens, UniProt Q99581 1-238).
T1 sequence: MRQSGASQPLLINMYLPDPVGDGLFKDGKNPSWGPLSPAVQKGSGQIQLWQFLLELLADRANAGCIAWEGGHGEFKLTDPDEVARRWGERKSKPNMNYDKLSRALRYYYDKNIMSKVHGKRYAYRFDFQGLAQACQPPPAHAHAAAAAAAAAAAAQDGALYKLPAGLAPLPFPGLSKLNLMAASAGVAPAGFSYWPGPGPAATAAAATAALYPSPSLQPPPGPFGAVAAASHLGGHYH
The settings on record: protein: recombinant; tags: N-terminal GST; dsDNA, one strand shown. In a few lines: (§1)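 Binding signal is each hexamer's read frequency for a factor divided by its frequency in the tag-only sample. The factors were GST-fused human transcription factors from yeast, captured on glutathione beads, DNA-barcoded and pooled with that sample. Pools were incubated with 200 nmole of a random double-stranded 16-mer DNA library in Tris/NaCl/DTT/glycerol buffer at room temperature for 30 min, then washed, crosslinked with 0.1% formaldehyde, proximity-ligated with BsaI/T4 ligase (1 h, 37 °C), PCR-amplified and sequenced on an Illumina NextSeq500.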

The target in the next test is ETV5 (Homo sapiens, UniProt P41161 1-510). The conditions noted are these: protein: recombinant; tags: N-terminal GST; dsDNA, one strand shown. The method, boiled down:
as §1

The target in the next test is HSF1 (Homo sapiens, UniProt Q00613 1-529). The conditions noted are these: protein: recombinant; tags: N-terminal GST; chain copies: 3; dsDNA, one strand shown. The method, boiled down:
as §1

For another test, the target named is T2, SPIC (Homo sapiens, UniProt Q8N5J4 1-248).
T2 sequence: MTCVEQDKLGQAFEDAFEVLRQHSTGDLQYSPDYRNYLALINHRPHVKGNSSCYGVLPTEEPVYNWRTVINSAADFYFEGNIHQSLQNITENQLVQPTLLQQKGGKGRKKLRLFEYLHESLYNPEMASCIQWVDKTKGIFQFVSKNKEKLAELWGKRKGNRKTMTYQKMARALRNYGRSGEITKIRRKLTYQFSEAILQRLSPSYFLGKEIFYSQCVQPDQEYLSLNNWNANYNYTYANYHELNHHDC
The conditions noted are these: protein: recombinant; tags: N-terminal GST; dsDNA, one strand shown. In a few lines:
as §1

The next test addresses ELF4 (Homo sapiens, UniProt Q99607 1-663). The conditions noted are these: protein: recombinant; tags: N-terminal GST; dsDNA, one strand shown. The method, boiled down:
as §1

A further test concerns the target T3, ELK4 (Homo sapiens, UniProt P28324-2 1-405).
T3 sequence: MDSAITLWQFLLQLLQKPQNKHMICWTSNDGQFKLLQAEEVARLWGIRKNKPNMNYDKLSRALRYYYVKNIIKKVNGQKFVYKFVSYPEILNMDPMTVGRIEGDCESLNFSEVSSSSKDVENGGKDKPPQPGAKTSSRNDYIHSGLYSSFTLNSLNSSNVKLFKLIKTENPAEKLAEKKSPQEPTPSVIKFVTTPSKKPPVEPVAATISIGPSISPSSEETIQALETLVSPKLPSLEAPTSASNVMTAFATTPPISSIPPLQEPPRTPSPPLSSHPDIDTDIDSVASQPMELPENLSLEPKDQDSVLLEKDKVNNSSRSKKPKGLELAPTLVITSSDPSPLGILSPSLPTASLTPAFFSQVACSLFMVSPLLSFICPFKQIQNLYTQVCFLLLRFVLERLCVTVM
The conditions noted are these: protein: recombinant; tags: N-terminal GST; dsDNA, one strand shown. The method, boiled down: as §1

The next test concerns the target T4, ETV2 (Homo sapiens, UniProt O00321 1-342).
T4 sequence: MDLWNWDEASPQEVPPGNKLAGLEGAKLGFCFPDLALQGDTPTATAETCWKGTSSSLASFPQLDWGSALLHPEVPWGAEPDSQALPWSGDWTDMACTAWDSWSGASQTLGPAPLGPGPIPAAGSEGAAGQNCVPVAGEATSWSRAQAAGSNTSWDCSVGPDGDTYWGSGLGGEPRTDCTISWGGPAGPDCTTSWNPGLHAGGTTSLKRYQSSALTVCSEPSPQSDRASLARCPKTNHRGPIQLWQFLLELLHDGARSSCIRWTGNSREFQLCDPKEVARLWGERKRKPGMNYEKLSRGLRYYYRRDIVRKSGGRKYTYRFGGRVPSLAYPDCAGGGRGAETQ
The conditions noted are these: protein: recombinant; tags: N-terminal GST; dsDNA, one strand shown. In a few lines:
as §1

The target in another test is T5, ELF3 (Homo sapiens, UniProt P78545 1-371).
T5 sequence: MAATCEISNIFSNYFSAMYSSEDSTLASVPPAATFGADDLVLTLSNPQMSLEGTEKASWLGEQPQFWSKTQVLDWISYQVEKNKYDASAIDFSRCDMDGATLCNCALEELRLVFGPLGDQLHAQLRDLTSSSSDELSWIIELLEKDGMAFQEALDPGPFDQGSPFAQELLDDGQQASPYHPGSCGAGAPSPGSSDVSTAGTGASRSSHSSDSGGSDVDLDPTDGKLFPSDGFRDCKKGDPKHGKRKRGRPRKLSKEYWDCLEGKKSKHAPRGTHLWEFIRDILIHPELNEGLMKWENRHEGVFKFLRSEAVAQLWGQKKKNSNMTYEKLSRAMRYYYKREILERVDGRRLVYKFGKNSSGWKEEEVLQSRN
The settings on record: protein: recombinant; tags: N-terminal GST; dsDNA, one strand shown. The method, boiled down:
as §1

A further test has as its target CRX (Homo sapiens, UniProt O43186 1-299). The conditions noted are these: protein: recombinant; tags: N-terminal GST; dsDNA, one strand shown. In a few lines:
as §1

For another test, the target named is ETV1 (Homo sapiens, UniProt P50549 1-477). The settings on record: protein: recombinant; tags: N-terminal GST; dsDNA, one strand shown. The method, boiled down:
as §1

In a further test the target is T6, ERF (Homo sapiens, UniProt P50548 1-548).
T6 sequence: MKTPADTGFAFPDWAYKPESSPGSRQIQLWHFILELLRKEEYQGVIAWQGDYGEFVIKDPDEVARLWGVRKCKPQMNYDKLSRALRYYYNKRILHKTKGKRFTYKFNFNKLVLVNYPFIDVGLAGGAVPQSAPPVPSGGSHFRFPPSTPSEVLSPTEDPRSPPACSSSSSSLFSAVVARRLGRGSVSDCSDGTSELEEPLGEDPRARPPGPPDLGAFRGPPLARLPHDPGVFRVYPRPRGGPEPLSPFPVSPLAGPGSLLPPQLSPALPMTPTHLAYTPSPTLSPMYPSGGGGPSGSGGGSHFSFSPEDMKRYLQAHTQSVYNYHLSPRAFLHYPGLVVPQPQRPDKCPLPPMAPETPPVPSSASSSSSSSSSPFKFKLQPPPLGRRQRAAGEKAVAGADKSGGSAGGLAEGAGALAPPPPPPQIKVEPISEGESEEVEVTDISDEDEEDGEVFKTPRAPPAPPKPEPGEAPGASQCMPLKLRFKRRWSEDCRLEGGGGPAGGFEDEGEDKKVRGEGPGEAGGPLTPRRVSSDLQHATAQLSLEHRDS
The settings on record: protein: recombinant; tags: N-terminal GST; dsDNA, one strand shown. In a few lines:
as §1

Another test has as its target T7, ETV3L (Homo sapiens, UniProt Q6ZN32 1-361).
T7 sequence: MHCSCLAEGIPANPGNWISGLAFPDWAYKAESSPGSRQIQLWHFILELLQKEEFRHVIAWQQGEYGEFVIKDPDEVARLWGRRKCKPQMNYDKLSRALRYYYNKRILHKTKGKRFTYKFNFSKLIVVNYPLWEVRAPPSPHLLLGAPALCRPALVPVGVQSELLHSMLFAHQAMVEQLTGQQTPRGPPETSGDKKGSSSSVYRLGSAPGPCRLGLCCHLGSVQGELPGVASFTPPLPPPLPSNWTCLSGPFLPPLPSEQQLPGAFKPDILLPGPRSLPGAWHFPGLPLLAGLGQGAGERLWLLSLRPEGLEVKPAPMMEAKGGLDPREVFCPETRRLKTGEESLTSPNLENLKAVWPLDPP
The settings on record: protein: recombinant; tags: N-terminal GST; dsDNA, one strand shown. In a few lines: as §1

A further test deals with T8, ETS2 (Homo sapiens, UniProt P15036 1-469).
T8 sequence: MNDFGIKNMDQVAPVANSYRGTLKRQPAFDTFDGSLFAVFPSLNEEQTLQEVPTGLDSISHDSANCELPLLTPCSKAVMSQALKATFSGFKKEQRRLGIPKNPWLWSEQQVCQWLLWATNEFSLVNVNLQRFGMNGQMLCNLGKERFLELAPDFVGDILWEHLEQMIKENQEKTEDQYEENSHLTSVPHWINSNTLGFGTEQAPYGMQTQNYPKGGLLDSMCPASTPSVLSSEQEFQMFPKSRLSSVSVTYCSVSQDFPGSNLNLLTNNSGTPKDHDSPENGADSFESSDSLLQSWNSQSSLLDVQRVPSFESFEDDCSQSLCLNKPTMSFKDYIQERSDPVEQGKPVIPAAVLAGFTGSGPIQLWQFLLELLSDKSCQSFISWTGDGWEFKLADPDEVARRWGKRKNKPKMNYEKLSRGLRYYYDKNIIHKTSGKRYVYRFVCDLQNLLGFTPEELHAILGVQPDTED
The conditions noted are these: protein: recombinant; tags: N-terminal GST; dsDNA, one strand shown. In a few lines:
as §1

The target of the next test is T9, SPDEF (Homo sapiens, UniProt O95238 1-335).
T9 sequence: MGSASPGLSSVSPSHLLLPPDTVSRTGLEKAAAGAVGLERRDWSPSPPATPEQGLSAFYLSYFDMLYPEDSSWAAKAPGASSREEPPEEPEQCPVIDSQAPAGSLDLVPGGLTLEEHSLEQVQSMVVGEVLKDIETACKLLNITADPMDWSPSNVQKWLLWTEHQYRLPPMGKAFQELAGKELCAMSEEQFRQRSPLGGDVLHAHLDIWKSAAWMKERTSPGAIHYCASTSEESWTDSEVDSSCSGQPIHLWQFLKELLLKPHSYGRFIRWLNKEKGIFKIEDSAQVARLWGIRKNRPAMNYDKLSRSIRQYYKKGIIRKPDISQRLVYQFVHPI
The settings on record: protein: recombinant; tags: N-terminal GST; dsDNA, one strand shown. The method, boiled down: as §1

Another test deals with T10, ETV7 (Homo sapiens, UniProt Q9Y603 1-341).
T10 sequence: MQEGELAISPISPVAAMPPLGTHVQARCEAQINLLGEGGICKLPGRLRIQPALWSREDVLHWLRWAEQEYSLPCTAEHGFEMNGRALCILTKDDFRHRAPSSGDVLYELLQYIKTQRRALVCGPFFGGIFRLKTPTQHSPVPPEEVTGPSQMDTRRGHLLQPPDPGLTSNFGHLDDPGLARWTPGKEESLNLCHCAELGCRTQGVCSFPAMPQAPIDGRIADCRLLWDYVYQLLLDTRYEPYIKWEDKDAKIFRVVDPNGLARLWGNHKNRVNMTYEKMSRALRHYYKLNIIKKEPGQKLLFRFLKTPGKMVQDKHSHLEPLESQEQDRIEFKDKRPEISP
The settings on record: protein: recombinant; tags: N-terminal GST; dsDNA, one strand shown. The method, boiled down:
as §1

The next test deals with T11, ELF5 (Homo sapiens, UniProt Q9UKW6-2 1-255).
T11 sequence: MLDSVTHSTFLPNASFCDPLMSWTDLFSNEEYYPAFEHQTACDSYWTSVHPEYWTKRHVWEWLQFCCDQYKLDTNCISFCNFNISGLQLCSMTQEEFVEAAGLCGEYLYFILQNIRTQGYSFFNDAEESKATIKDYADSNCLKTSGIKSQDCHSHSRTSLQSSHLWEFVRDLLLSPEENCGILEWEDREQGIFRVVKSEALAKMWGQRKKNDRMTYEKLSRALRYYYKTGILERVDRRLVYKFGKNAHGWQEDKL
The settings on record: protein: recombinant; tags: N-terminal GST; dsDNA, one strand shown. In a few lines: as §1

A further test addresses T12, ETV3 (Homo sapiens, UniProt P41162-2 1-143).
T12 sequence: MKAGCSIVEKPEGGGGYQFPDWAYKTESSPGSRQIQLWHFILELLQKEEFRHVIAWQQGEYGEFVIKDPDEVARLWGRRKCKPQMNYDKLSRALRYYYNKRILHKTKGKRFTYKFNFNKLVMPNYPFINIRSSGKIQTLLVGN
The settings on record: protein: recombinant; tags: N-terminal GST; dsDNA, one strand shown. The method, boiled down: as §1

Another test addresses ETV6 (Homo sapiens, UniProt P41212 1-452). The settings on record: protein: recombinant; tags: N-terminal GST; dsDNA, one strand shown. In a few lines: as §1

Chain of ELF4 (Q99607 whole entry): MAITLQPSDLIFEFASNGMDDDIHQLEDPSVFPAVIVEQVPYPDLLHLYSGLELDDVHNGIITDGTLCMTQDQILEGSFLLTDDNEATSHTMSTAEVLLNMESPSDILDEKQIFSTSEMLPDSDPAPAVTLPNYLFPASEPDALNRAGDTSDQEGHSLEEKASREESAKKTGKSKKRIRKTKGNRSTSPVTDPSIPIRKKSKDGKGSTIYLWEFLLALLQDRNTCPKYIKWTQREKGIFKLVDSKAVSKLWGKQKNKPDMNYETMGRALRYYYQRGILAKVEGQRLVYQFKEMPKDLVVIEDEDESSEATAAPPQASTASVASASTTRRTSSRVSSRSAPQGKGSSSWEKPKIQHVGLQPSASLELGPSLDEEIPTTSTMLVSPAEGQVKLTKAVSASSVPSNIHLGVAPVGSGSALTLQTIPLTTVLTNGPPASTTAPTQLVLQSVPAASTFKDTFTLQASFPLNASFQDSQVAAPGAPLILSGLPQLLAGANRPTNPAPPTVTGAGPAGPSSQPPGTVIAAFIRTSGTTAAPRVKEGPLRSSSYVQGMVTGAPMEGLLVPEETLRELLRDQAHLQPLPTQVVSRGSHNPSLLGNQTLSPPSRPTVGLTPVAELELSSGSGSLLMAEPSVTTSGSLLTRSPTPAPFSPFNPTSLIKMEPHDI
Chain of ETV1 (P50549 whole entry): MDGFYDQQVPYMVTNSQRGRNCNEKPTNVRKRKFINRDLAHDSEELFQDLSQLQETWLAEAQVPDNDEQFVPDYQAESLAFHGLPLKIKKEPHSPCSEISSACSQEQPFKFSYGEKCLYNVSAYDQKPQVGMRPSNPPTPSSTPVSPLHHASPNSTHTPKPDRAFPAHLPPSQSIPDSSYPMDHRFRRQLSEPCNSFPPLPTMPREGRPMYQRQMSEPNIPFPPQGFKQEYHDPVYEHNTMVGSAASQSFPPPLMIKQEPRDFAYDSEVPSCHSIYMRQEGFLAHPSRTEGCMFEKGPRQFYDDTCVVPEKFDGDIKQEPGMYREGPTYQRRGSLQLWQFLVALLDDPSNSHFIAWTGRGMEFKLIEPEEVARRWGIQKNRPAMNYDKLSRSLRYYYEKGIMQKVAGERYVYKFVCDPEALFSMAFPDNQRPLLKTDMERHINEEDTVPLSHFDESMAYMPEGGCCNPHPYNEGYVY
Chain of ETV5 (P41161 whole entry): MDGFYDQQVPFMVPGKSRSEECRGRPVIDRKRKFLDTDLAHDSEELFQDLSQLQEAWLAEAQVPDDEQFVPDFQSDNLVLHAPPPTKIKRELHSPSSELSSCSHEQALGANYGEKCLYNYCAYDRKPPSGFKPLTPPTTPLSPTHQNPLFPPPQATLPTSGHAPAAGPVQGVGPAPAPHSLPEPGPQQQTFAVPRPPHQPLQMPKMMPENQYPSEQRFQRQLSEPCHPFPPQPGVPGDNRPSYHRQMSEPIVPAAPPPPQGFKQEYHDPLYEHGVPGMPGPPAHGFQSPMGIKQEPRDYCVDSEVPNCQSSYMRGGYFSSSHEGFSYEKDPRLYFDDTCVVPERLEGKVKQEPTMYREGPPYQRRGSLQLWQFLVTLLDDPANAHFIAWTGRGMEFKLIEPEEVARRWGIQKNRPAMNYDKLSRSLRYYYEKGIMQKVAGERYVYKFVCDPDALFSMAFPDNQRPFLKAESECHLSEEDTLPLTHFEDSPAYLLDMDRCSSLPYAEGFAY
Chain of ETV6 (P41212 whole entry): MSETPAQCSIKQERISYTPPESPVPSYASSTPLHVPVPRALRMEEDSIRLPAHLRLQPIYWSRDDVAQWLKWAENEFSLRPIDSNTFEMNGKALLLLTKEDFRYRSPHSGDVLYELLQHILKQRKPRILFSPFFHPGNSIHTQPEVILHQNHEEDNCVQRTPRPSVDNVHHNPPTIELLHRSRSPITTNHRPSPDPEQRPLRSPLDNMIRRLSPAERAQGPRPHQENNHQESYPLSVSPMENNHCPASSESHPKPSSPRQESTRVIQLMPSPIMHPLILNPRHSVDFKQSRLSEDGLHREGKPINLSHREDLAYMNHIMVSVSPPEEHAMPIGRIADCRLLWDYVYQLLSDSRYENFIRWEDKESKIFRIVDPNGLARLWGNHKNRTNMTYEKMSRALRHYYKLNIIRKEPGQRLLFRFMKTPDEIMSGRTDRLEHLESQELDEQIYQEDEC
Chain of HSF1 (Q00613 whole entry): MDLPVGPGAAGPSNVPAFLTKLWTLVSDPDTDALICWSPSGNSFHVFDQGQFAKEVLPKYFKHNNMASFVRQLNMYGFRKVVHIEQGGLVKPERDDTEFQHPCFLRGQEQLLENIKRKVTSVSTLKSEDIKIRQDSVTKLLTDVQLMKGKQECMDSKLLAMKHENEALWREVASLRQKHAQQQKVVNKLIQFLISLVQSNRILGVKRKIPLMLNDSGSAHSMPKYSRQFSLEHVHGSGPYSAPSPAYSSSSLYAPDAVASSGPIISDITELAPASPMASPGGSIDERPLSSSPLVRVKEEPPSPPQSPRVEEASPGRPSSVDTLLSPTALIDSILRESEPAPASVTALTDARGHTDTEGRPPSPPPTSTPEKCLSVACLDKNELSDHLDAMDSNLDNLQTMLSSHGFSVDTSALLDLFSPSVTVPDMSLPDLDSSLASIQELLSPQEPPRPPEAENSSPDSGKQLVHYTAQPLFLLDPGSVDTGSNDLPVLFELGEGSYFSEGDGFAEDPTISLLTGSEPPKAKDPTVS
Chain of CRX (O43186 whole entry): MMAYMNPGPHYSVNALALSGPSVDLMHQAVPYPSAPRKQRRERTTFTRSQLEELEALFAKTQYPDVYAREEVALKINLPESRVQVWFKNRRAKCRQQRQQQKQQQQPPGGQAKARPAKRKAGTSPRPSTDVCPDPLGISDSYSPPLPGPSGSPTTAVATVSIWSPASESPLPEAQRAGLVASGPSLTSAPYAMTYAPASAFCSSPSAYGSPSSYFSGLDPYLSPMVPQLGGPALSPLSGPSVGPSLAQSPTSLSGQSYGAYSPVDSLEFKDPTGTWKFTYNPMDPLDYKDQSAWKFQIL

As for GAAAAT, the binding signal is 1.07 fold enrichment (6-mer frequency, TF over GST control) with FEV; 1.16 fold enrichment (6-mer frequency, TF over GST control) in the test with ETV5; 1.49 fold enrichment (6-mer frequency, TF over GST control) in the test with HSF1; 1.09 fold enrichment (6-mer frequency, TF over GST control) with SPIC; 1.14 fold enrichment (6-mer frequency, TF over GST control) with ELF4; 1.01 fold enrichment (6-mer frequency, TF over GST control) with ELK4. Also, the binding signal was 1.17 fold enrichment (6-mer frequency, TF over GST control) in the test with ETV2; 1.09 fold enrichment (6-mer frequency, TF over GST control) in the test with ELF3; 1.2 fold enrichment (6-mer frequency, TF over GST control) with CRX; 1.02 fold enrichment (6-mer frequency, TF over GST control) with ETV1; 1.18 fold enrichment (6-mer frequency, TF over GST control) in the test with ERF; 1.15 fold enrichment (6-mer frequency, TF over GST control) with ETV3L. Besides, the binding signal is 1.13 fold enrichment (6-mer frequency, TF over GST control) with ETS2; 1.05 fold enrichment (6-mer frequency, TF over GST control) with SPDEF; 1.2 fold enrichment (6-mer frequency, TF over GST control) in the test with ETV7; 1.17 fold enrichment (6-mer frequency, TF over GST control) in the test with ELF5; 1.07 fold enrichment (6-mer frequency, TF over GST control) with ETV3; 1.19 fold enrichment (6-mer frequency, TF over GST control) with ETV6.

These data come from article PMC7862700, “An all-to-all approach to the identification of sequence-specific readers for epigenetic DNA modifications on cytosine”.
